Experimental data taken from PubChem BioAssay (NCATS).
Where “and” joins values, the source holds several entries; their conditions need not be identical. Equal values may be shown once. Results filed as inconclusive are left out. A call without a number means that no potency is given here. Calls of active or inactive are those of the source. Unless noted, the call rests on the fitted dose curve; in most records, active means well fitted curve in the direction sought with a large enough effect; inconclusive means small, poorly fitted or top-dose-only effect, or another doubt; inactive means no such curve, though single readings can be large; an effect the other way counts as inactive or inconclusive.

How the values were obtained:
[1] = P-glycoprotein substrates identified in KB-8-5-11 adenocarcinoma cell line, qHTS therapeutic library screen (AID 1346987); further: nearly all actives have a fitted effect of over 65% in size; further: potency means the concentration at half of the fitted maximal effect
Procedure, shortened: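 KB-8-5-11: colchicine-selected sub-line of KB-3-1 over-expressing P-gp; assay medium lacked colchicine. 72 h drug exposure at 37 degree C, CellTiter-Glo.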

[2] = Natriuretic polypeptide receptor (hNpr1) antagonism - Pilot counterscreen GloSensor control cell line (AID 1347045; calls by dose curve)
Procedure, shortened: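 HEK293 cells carrying the GloSensor cGMP sensor (GIP/pGS-40F) were loaded with 2% GloSensor reagent for 2 h, exposed to compounds for 30 min, and then stimulated with 50 uM sodium nitroprusside for 20 min at room temperature.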

[3] = target: Atrial natriuretic peptide receptor 1 (Homo sapiens) (UniProt P16066); experiment: Natriuretic polypeptide receptor (hNpr1) antagonism - Pilot screen (AID 1347049; calls by dose curve;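 further: agonist-evoked cGMP luminescence read 20 min after hNppA addition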)
Procedure, shortened: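 HEK293 cells expressing hNpr1 and GloSensor cGMP luciferase, 1500/well, loaded with 2% GloSensor reagent 2 h, compound 30 min at room temperature; luminescence read before and 20 min after 0.1 nM hNppA stimulation.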

[4] = target: Atrial natriuretic peptide receptor 2 (Homo sapiens) (UniProt P20594); experiment: Natriuretic polypeptide receptor (hNpr2) antagonism - Pilot subtype selectivity assay (AID 1347050; calls by dose curve)
Procedure, shortened: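 HEK293 cells expressing hNpr2 and a GloSensor cGMP luciferase sensor, 1500/well, preloaded 2 h with 2% GloSensor reagent, compound 30 min, then 1 nM hNppC for 20 min. Antagonism from luminescence after versus baseline pre-read; LOPAC in 1:5 titrations.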

[5] = NS1 protein of Zika virus - qHTS assay to identify small molecule inhibitors in human HEK 293 cells (AID 1347053); further: nearly all actives have a fitted effect of over 55% in size
Procedure, shortened: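 HEK 293; 20 h pre-culture, 37 C/5% CO2; cpd 1 h pre-infection; ZIKV MR766, MOI = 0.5, 24 h, 37 C; TR-FRET NS1 readout (two anti-NS1 Abs); norm. to no-virus vs infected.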

[6] = target: T1, Tyrosine-protein phosphatase non-receptor type substrate 1 (Homo sapiens) + Leukocyte surface antigen CD47 (Homo sapiens) (UniProt P78324+Q08722); experiment: CD47-SIRPalpha protein protein interaction - LANCE assay qHTS validation (AID 1347057; active means well fitted curve in the direction sought with a large enough effect in the signal ratio, with a control signal flat, not every such curve was filed as active; the % refers to the signal ratio)
Procedure, shortened: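 First, His-tagged CD47 and Eu-labelled anti-His antibody met the compound for 30 min; next, site-specifically biotinylated SIRPalpha was added for 30 min; finally streptavidin-APC was added before reading the TR-FRET ratio.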

[7] = target: T1, Tyrosine-protein phosphatase non-receptor type substrate 1 (Homo sapiens) + Leukocyte surface antigen CD47 (Homo sapiens); experiment: CD47-SIRPalpha protein protein interaction - Alpha assay qHTS validation (AID 1347059);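 further: bead proximity luminescence from CD47 binding SIRPalpha after compound preincubation with SIRPalpha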
Procedure, shortened: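 Biotinylated Avi-tagged SIRPalpha (25 nM) preincubated 30 min with compound, then His-tagged CD47 (12.5 nM) added 30 min; AlphaScreen with Ni-NTA acceptor and streptavidin donor beads. PBS pH 7.4, 0.05% IGEPAL, room temperature; 7-point titrations.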

[8] = qHTS of pediatric cancer cell lines to identify multiple opportunities for drug repurposing: Primary screen for TC32 cells (AID 1347089); further: nearly all actives have a fitted effect of over 60% in size; further: potency means the concentration at half of the fitted maximal effect
Procedure, shortened: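 TC32 cells, 500-1,000/well in growth medium, compound-treated 48 h at 37 °C; viability from CellTiter-Glo luminescence. Primary screen: MIPE 11-point (0.78 nM–46 µM final), NPC 8-point (0.59 nM–46 µM final); confirmatory at 11-point dilutions.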

[9] = qHTS of pediatric cancer cell lines to identify multiple opportunities for drug repurposing: Primary screen for DAOY cells (AID 1347090); further: nearly all actives have a fitted effect of over 55% in size; further: potency means the concentration at half of the fitted maximal effect
Procedure, shortened: (§1)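 Viability measured as metabolically active cells via CellTiter-Glo luminescence following 48 hours of compound exposure, 11-point dilutions in confirmatory testing. 500-1,000 cells/well plated 5 hours before dosing; controls were DMSO and 2.3 µM bortezomib.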

[10] = qHTS of pediatric cancer cell lines to identify multiple opportunities for drug repurposing: Primary screen for U-2 OS cells (AID 1347096); further: nearly all actives have a fitted effect of over 50% in size; further: potency means the concentration at half of the fitted maximal effect
Procedure, shortened: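 Viability after 48 h compound treatment at 37C, 500-1,000 cells/well, read as ATP luminescence with CellTiter-Glo. Primary screens used 11-point (MIPE, 0.78 nM-46 µM) or 8-point (NPC, 0.59 nM-46 µM) final concentrations; follow-up screens used 11-point dilutions.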

[11] = P-glycoprotein substrates identified in KB-3-1 adenocarcinoma cell line, qHTS therapeutic library screen (AID 1346986); conditions: KB-3-1 parental cells viability, CellTiter-Glo, 72 h; at 44.5 µM (top of the series) unless noted; further: nearly all actives have a fitted effect of over 60% in size
Procedure, shortened: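 Compounds were tested in dose-response against KB-3-1 and KB-8-5-11 cells at 37 degree C for 72 h, and viability was measured by luminescence. AC50 values came from curve fitting with class-based activity calls.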

[12] = qHTS of pediatric cancer cell lines to identify multiple opportunities for drug repurposing: Primary screen for A673 cells (AID 1347092); further: nearly all actives have a fitted effect of over 45% in size; further: potency means the concentration at half of the fitted maximal effect
Procedure, shortened: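 A673 cells (500-1,000 cells/well) were treated 48 hours at 37 degrees C with compounds at 11-point (0.78 nM to 46 µM) or 8-point (0.59 nM to 46 µM) dilutions. Viability read by CellTiter-Glo luminescence; concentration-response curves fitted.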

[13] = qHTS of pediatric cancer cell lines to identify multiple opportunities for drug repurposing: Primary screen for SK-N-MC cells (AID 1347093); further: potency means the concentration at half of the fitted maximal effect
Procedure, shortened: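 Metabolically active cells were quantified by ATP-dependent luminescence (CellTiter-Glo, 15 min at room temperature) following 48 h treatment. Cells had been plated at 500-1,000 per well and settled for 5 h beforehand.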

[14] = qHTS of pediatric cancer cell lines to identify multiple opportunities for drug repurposing: Primary screen for BT-37 cells (AID 1347094); further: potency means the concentration at half of the fitted maximal effect
Procedure, shortened: (§2)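 Viability was measured as metabolically active cells after 48 hours of treatment, read by CellTiter-Glo luminescence. Compounds were tested at multiple final concentrations, giving concentration-response curves.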

[15] = qHTS of pediatric cancer cell lines to identify multiple opportunities for drug repurposing: Primary screen for NB-EBc1 cells (AID 1347095); further: potency means the concentration at half of the fitted maximal effect
Procedure, shortened: as §2

[16] = qHTS of pediatric cancer cell lines to identify multiple opportunities for drug repurposing: Primary screen for SJ-GBM2 cells (AID 1347091); further: potency means the concentration at half of the fitted maximal effect
Procedure, shortened: as §1

[17] = Identifying Small Molecule Inhibitors of Pancreatic Cancer Stem Cells (SN12C, Spheroid) (AID 1259360)
Procedure, shortened: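 Monolayer and spheroid cultures are compared. Spheroids form over 14 days in stem cell medium on hydrogel-coated low-attachment plates, then are exposed to compound for 48 h before CellTiter-Glo luminescence.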

[18] = Identifying Small Molecule Inhibitors of Pancreatic Cancer Stem Cells (A278, Adherent) (AID 1259361); further: nearly all actives have a fitted effect of over 35% in size
Procedure, shortened: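 Endpoint: ATP-based luminescence, 48 h drug exposure. Bortezomib at 9.2 uM final as full-kill control; DMSO vehicle as negative control; activity normalized between vehicle and cell-free wells.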

[19] = target: Parathyroid hormone/parathyroid hormone-related peptide receptor (Homo sapiens) (UniProt Q03431); experiment: qHTS for PTHR1 Agonists: Optimization Screen against the NCGC LOPAC library (AID 1347079);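 further: GloSensor cAMP luminescence in HEK-293 GP2 cells expressing human PTHR1 with IBMX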
Procedure, shortened: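 Compounds were tested across a qHTS titration. PTHR1-expressing GP2 cells report cAMP rises via GloSensor luminescence after 1 hr compound exposure at 37C with IBMX present.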

[20] = Identifying Small Molecule Inhibitors of Pancreatic Cancer Stem Cells (Panc1, Adherent) (AID 1259362); conditions: Potency: viability;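 further: compound exposure lasted 48 h before the viability read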
Procedure, shortened: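 Luminescent ATP readout (CellTiter-Glo) quantifies surviving cells after a 48 h drug incubation. Normalization uses DMSO wells as no inhibition and media-only wells as full inhibition; bortezomib served as positive control.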

Chain of Atrial natriuretic peptide receptor 1 (Homo sapiens) (P16066 whole entry, looked up): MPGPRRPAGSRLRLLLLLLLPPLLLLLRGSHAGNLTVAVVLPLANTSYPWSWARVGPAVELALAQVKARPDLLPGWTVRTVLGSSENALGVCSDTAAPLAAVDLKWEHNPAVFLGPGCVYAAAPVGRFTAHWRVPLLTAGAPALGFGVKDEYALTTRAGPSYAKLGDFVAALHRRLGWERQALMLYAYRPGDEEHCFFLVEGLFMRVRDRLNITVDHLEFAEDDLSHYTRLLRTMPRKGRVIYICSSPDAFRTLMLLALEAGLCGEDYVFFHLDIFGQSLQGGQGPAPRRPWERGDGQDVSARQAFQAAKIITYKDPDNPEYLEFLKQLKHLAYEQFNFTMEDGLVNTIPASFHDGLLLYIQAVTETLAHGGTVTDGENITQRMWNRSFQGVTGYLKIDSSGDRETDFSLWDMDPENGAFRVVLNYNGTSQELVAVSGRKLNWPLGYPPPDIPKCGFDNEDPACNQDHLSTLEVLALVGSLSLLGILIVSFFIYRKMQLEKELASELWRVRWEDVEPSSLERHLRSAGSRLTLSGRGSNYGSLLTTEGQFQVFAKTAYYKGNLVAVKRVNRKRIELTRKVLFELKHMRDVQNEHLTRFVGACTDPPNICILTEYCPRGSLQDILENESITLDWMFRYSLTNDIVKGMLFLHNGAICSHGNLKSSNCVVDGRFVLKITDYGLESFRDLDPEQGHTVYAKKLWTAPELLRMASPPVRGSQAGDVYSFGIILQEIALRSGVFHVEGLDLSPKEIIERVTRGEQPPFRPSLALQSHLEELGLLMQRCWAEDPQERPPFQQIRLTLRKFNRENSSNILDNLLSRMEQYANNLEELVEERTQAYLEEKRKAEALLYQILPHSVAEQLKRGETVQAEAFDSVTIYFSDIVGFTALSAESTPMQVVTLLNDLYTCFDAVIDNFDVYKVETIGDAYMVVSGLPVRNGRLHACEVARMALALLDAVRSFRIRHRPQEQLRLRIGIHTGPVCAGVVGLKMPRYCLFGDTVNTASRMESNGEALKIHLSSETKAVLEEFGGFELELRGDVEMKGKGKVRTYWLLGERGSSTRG
Chain of Atrial natriuretic peptide receptor 2 (Homo sapiens) (P20594 whole entry, looked up): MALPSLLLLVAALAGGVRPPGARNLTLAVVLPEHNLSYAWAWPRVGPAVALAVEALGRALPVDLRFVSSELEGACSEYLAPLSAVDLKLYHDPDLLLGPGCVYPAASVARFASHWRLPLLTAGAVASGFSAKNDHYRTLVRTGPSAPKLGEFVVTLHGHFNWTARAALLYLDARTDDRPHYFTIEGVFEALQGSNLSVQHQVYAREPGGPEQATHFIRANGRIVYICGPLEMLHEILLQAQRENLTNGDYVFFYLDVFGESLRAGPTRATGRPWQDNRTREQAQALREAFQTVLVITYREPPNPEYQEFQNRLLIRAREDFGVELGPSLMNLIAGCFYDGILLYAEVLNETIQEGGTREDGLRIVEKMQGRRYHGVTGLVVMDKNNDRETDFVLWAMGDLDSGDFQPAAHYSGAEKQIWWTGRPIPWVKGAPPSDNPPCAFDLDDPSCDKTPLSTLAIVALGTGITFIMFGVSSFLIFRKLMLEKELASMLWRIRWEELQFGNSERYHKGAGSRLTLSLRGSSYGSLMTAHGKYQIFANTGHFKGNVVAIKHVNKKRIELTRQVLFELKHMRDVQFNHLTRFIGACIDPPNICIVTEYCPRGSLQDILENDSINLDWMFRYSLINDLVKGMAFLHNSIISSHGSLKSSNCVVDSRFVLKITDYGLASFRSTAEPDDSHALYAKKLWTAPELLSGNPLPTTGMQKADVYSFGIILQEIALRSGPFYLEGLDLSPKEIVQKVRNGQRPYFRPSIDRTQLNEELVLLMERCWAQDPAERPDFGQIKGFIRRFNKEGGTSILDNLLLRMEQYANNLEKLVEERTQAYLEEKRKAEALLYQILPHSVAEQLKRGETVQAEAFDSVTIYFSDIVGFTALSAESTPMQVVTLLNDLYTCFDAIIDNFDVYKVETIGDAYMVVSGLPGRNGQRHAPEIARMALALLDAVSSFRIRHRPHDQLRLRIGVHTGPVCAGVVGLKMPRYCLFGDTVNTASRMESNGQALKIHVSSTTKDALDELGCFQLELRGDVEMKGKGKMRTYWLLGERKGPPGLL
T1 sequence (P78324 whole entry, looked up): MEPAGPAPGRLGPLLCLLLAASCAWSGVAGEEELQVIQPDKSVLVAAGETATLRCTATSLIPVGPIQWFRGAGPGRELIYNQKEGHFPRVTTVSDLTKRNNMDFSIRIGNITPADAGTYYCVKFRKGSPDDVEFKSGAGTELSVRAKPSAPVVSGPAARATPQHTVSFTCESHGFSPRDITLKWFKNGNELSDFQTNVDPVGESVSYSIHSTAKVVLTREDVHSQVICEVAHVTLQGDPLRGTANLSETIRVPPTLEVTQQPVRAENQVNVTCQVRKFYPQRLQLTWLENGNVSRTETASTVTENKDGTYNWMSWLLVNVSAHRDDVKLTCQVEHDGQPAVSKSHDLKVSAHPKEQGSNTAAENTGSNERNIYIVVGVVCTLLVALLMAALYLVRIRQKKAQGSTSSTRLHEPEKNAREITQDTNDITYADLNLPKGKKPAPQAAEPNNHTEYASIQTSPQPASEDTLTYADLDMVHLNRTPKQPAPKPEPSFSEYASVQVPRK
T1 sequence (Q08722 whole entry, looked up): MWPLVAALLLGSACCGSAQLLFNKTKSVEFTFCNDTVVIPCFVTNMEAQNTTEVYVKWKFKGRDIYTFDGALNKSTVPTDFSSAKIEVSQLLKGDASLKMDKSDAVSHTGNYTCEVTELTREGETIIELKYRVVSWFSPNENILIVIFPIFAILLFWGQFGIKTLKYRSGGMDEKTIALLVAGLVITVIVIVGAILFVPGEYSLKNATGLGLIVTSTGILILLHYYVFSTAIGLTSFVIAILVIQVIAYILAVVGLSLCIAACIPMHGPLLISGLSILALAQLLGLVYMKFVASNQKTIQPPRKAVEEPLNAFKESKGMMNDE
Chain of Parathyroid hormone/parathyroid hormone-related peptide receptor (Homo sapiens) (Q03431 whole entry, looked up): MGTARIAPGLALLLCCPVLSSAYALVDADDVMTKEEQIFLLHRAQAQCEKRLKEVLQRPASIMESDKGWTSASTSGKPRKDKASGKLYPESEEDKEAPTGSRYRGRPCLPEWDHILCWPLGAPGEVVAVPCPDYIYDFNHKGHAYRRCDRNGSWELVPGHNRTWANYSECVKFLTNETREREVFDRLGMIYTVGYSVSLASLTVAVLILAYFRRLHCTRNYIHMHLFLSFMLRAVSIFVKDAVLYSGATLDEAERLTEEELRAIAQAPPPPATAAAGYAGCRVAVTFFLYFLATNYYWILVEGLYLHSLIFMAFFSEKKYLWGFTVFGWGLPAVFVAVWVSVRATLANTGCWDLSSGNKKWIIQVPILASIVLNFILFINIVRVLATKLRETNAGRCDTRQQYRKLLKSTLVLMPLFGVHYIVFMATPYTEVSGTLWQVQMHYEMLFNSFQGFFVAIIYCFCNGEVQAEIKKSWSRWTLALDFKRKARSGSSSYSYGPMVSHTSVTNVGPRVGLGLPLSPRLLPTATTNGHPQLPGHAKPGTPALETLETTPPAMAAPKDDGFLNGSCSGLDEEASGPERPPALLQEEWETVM

Row | Structure (SMILES) | Potency [1] | outcome [2] | outcome [3] | Potency [4] | Potency [5] | outcome [6] | outcome [7] | Potency [8] | Potency [9] | Potency [10] | outcome [11] | Potency [12] | Potency [13] | Potency [14] | Potency [15] | Potency [16] | outcome [17] | IC50 (viability decrease) [18] | Potency [19] | Potency [20]
1 | CCN(CC)CCOC(=O)C1(C2CCCCC2)CCCCC1 | inactive | inactive | inactive | inactive | inactive | inactive | inactive | inactive | inactive | inactive |  |  |  |  |  |  |  |  |  | 
2 | COc1ccc2[nH]c(S(=O)Cc3ncc(C)c(OC)c3C)nc2n1 (stereo not given) | inactive |  |  |  | inactive |  |  | inactive | inactive | inactive | inactive | inactive | inactive | inactive | inactive |  |  |  |  | 
3 | CCCCCCCCCCCCCCCC(=O)NCCO | inactive |  | inactive | inactive | inactive |  |  | inactive |  | inactive |  | inactive | inactive | inactive | inactive | inactive |  |  |  | 
4 | COc1ccc(Cl)cc1C(=O)NCCc1ccc(S(=O)(=O)NC(=O)NC2CCCCC2)cc1 | inactive | inactive | inactive | inactive | inactive | inactive | inactive | inactive | inactive | inactive | inactive | inactive |  | inactive | inactive | inactive |  |  |  | 
5 | O=C1N=C(O)CN1/N=C/c1ccc(-c2ccc([N+](=O)[O-])cc2)o1 | inactive | inactive | inactive | inactive | inactive |  | inactive | inactive |  | inactive |  | inactive |  | inactive |  | inactive |  |  |  | 
6 | CC1=C(CC(=O)O)c2cc(F)ccc2/C1=C\c1ccc(S(C)(=O)=O)cc1 | inactive | inactive | inactive | inactive | inactive | inactive | inactive | inactive | inactive | inactive |  |  | inactive | inactive | inactive | inactive |  |  |  | 
7 | CCCCN1CCCC[C@H]1C(=O)Nc1c(C)cccc1C | inactive |  |  |  | inactive |  |  | inactive | inactive | inactive | inactive | inactive | inactive | inactive | inactive |  |  |  |  | 
8 | CC(=O)O[C@@]12CO[C@@H]1C[C@H](O)[C@@]1(C)C(=O)[C@H](O)C3=C(C)[C@@H](OC(=O)[C@H](O)[C@@H](NC(=O)OC(C)(C)C)c4ccccc4)C[C@@](O)([C@@H](OC(=O)c4ccccc4)[C@H]21)C3(C)C | 6.51 µM (active) and 4.11 µM (active) |  |  |  | inactive |  |  | 0.0026 µM (active) |  | inactive |  | 0.001 µM (active) | 0.001 µM (active) |  |  |  | inactive | inactive |  | 
9 | CCN(CC)CCCC(C)Nc1c2ccc(Cl)cc2nc2ccc(OC)cc12 (stereo not given) | 6.32 µM (active) |  | inactive | inactive | inactive |  |  | inactive |  | inactive |  | 21.1 µM (active) |  | 27.6 µM (active) | 15 µM (active) |  |  |  | inactive | 
10 | NC(=O)c1ncn([C@@H]2O[C@H](CO)[C@@H](O)[C@H]2O)c1N | inactive |  |  |  | inactive |  |  | inactive |  | inactive |  | inactive | inactive | inactive | inactive | inactive |  | inactive |  | 
11 | C[C@@H]1C[C@H]2[C@@H]3C[C@H](F)C4=CC(=O)C=C[C@]4(C)[C@@]3(F)[C@@H](O)C[C@]2(C)[C@@]1(O)C(=O)CO | inactive |  |  |  | inactive |  |  | inactive | inactive | inactive | inactive | inactive | inactive | inactive | inactive | inactive |  |  |  | 
12 | Cc1cc(N)c2ccccc2[n+]1CCCCCCCCCC[n+]1c(C)cc(N)c2ccccc21 | inactive | inactive | inactive | inactive |  | inactive | inactive |  |  |  |  |  |  |  |  |  |  |  |  | 
13 | Nc1cc(=O)[nH]c(N)n1 | inactive |  | inactive | inactive | inactive | inactive | inactive | inactive | inactive | inactive |  |  | inactive | inactive | inactive | inactive |  |  |  | 
14 | Oc1cn2c(n1)Nc1ccc(Cl)c(Cl)c1C2 | 18.4 nM (active) and 20.6 nM (active) |  |  |  | inactive |  |  | inactive | inactive | inactive |  | inactive |  | inactive | inactive | inactive | inactive | inactive |  | inactive
15 | CC(C)c1c(C(=O)Nc2ccccc2)c(-c2ccccc2)c(-c2ccc(F)cc2)n1CC[C@@H](O)C[C@@H](O)CC(=O)O | inactive |  |  |  | inactive | inactive | inactive |  | 4.22 µM (active) | 21.1 µM (active) |  | 21.1 µM (active) |  | 24.6 µM (active) |  | 11.9 µM (active) |  |  |  | 
16 | CC(=O)c1ccc2c(c1)N(CCCN(C)C)c1ccccc1S2 | inactive |  |  |  | inactive | inactive | inactive | inactive |  | inactive |  |  | inactive | inactive | inactive | inactive |  |  |  | 
17 | O=C1NS(=O)(=O)c2ccccc21 | inactive |  |  |  | inactive |  |  | inactive | inactive | inactive |  | inactive | inactive | inactive | inactive | inactive |  |  |  | 
18 | OC[C@H]1O[C@@H](O[C@@H]2[C@@H](CO)O[C@](O)(CO)[C@H]2O)[C@H](O)[C@@H](O)[C@H]1O | inactive |  |  |  | inactive |  |  | inactive | inactive | inactive |  | inactive | inactive | inactive | inactive | inactive |  |  |  | 
19 | O=C(O)CC(O)C(=O)O (stereo not given) | inactive |  |  |  | inactive |  |  | inactive | inactive | inactive |  | inactive | inactive | inactive | inactive | inactive |  |  |  | 
20 | CN(C)CCCO[C@@H]1[C@H]2OC(C)(C)O[C@H]2O[C@@H]1C(O)CO (stereo not given in full) | inactive |  |  |  | inactive |  |  | inactive | inactive | inactive |  | inactive | inactive | inactive | inactive | inactive |  |  |  | 
21 | CCCCC/C(C=O)=C\c1ccccc1 | inactive |  |  |  | inactive |  |  | inactive | inactive | inactive |  | inactive | inactive | inactive | inactive | inactive |  |  |  | 
